Screening data (PubChem)
FBW7 activator = activators of human E3 ligase FBW7; normalized activity (activation), % at 26.1 µM; Q969H0; AlphaScreen FBW7–phospho-cyclin E peptide binding, activator screen; AID 1259310; 0.13% of 650,000 active; in the data active = normalized activity above about 1.9%;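 note: purified mutant Fbw7 with reduced substrate affinity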
MITF inh = inhibitors of human MITF; O75030; AlphaScreen MITF homodimerization, bead proximity signal; inhibition, % at 2.6 µM; 0.91% of 650,000 active; AID 1259374; in the data active = inhibition above about 50%;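 note: 0% = vehicle wells with protein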
Target sequence (O75030 whole entry, looked up): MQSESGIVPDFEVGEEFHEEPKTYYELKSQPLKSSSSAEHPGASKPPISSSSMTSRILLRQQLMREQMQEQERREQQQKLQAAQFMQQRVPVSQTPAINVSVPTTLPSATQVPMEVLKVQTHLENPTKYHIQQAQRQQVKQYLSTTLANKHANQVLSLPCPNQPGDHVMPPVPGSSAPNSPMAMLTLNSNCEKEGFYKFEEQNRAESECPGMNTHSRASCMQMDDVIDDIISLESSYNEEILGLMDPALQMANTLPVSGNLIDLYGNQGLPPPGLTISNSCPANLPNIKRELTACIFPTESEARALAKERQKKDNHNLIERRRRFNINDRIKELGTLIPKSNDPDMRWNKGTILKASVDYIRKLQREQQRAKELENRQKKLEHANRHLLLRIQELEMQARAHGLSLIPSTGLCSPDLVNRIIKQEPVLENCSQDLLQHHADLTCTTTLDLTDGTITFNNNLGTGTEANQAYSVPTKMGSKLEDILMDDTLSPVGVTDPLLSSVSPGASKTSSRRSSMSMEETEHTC
GPR151 ag = activators of human GPR151; PathHunter beta-arrestin GPR151 cells, luminescence; Q8TDV0; activation, % at 11.2 µM; 1% of 650,000 active; AID 1508602; in the data active = activation above about 4.9%;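 note: 0% = median of compound wells and 100% = cells with positive control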
TEAD-YAP inh = TEAD-YAP interaction inhibition; HEK-TIYL cells, TEAD-Gal4/YAP UAS-luciferase luminescence; inhibition, % at 9.12 µM; 1.4% of 640,000 active; in the data active = inhibition above about 32%;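 note: 0% = median of test compound wells and 100% = reference inhibitor wells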
GPR151 confirm = confirmation of human GPR151 activators. 6,700 tested, under 10 active. shares compounds with GPR151 ag. GPR151 PathHunter beta-arrestin cells, luminescence, 90 min; % of EA-reagent control over plate median. activation, % at 11.2 µM;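 active = mean percent activation across replicates above the confirmation screen cutoff of 4.91%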
GPR119 ag = GPR119 activation, counter-screen for GPR151 activators | shares compounds with GPR151 ag | activation, % at 11.2 µM | GPR119 PathHunter beta-arrestin cells, luminescence, 90 min; 0 = compound-well median, 100 = enzyme-acceptor control | 0.3% of 6,700 active;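 active = mean percent activation in the counterscreen above 29.09%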;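 note: counterscreen on off-target GPR119 to flag nonselective hits from the GPR151 activator screen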
* = called active by the depositor; . = not tested or not shown. An excerpt weighted towards active compounds, which were near 3.4% of everything screened.

SMILES | FBW7 activator | MITF inh | GPR151 ag | TEAD-YAP inh | GPR151 confirm | GPR119 ag
CCNC(=O)/C(=C\c1ccc(OC)cc1)NC(=O)c1ccc(Br)cc1 | 0.1 | 10.9 | 5.1* | 6.0 | -0.2 | 3.3
CCN(C)c1nc2nonc2nc1NC1CCCC1 | 0.0 | -11.4 | 5.2* | 5.2 | 1.1 | -1.6
Cc1cc(NC(=O)C(C)n2cc([N+](=O)[O-])cn2)ccc1Br (stereo unspecified) | -0.2 | 10.5 | 5.2* | -3.1 | 1.3 | 9.5
C=CCOC(=O)CCN1C(=O)c2ccccc2C1=O | 0.0 | 3.7 | 19.8* | -4.0 | -0.6 | -10.4
COc1ccccc1/C=C/CN1CCN(c2ccccn2)CC1 | 0.6 | 47.5 | 0.1 | 6.9 | . | .
CCOc1ccc2nc(NC(=O)CCCC(=O)O)sc2c1 | -0.2 | -12.0 | -0.5 | 13.1 | . | .
COC(=O)C(=O)Nc1nnc(-c2cccnc2)s1 | 1.4 | 2.6 | 0.7 | 11.5 | . | .
O=C(NC1CC1)c1cccc(N2CCOCC2)n1 | 0.1 | -0.1 | 0.6 | -1.9 | . | .
CC1=NN(C(=O)c2ccccc2)C(C)(C)C1 | -0.4 | -5.9 | 0.0 | -4.8 | . | .
CC(=O)c1ccc(NC(=O)c2cnn3c(C(F)(F)F)cc(-c4ccco4)nc23)cc1 | 0.1 | 16.7 | 6.8* | 5.8 | -0.3 | -9.3
COC(=O)C1=C(C)N(c2ccc(C)cc2)C(=O)/C1=C\c1ccccc1C(F)(F)F | 0.3 | -7.2 | -0.5 | -7.0 | . | .
Cc1nc2sc(C(=O)Nc3cccc(C(F)(F)F)c3)c(C)c2c(=O)[nH]1 | 0.0 | 11.1 | 6.5* | 1.6 | 0.5 | -3.8
COc1ccc(/C=C2\SC(=S)N(CCC(=O)N3CCOCC3)C2=O)cc1 | 0.1 | 8.5 | 1.5 | 2.9 | . | .
O=C(/C=C/c1ccc2c(c1)OCCO2)c1ccccc1 | 0.0 | -0.9 | -1.1 | -54.6 | . | .
CSc1nc(N)nc(SCC(=O)Nc2ccc(Cl)cc2)c1C#N | -0.2 | -7.4 | 11.2* | 3.4 | -0.2 | -0.4
CC(C)(C)c1ccc(C(=O)O/N=C(\N)c2ccncc2)cc1 | 0.6 | 1.1 | 3.9 | -64.4 | . | .
O=[N+]([O-])c1ccc(C(Nc2nccs2)c2ccc3cccnc3c2O)cc1 (stereo unspecified) | -1.8 | 18.0 | -0.5 | 26.9 | . | .
Cc1cc(C(=O)N2CCC(C3(CCC(C)C)NC(=O)NC3=O)CC2)c2ccccc2n1 (stereo unspecified) | -0.1 | 4.4 | -1.4 | 9.4 | . | .
CCOC(=O)/C(C#N)=C/Nc1ccccc1NS(=O)(=O)c1ccc(C)c(C)c1 | 0.3 | 1.7 | 5.5* | -3.2 | -0.6 | -16.3
O=C(CN1C(=O)c2cccc([N+](=O)[O-])c2C1=O)OCc1ccc(C(=O)c2ccccc2)cc1 | 0.5 | 4.3 | 4.1 | -3.7 | . | .
C=CCn1c(/N=C/c2ccc(OC)cc2)nc2ccccc21 | 0.1 | 6.2 | 5.0* | 5.3 | 1.6 | 11.9
COCCCNC(=O)CN(c1cc(Cl)ccc1Cl)S(C)(=O)=O | 0.0 | 3.4 | 10.6* | -6.0 | 0.0 | -8.8
O=c1nc2s/c(=C/c3cccs3)c(=O)n2nc1Cc1ccc(F)cc1 | -1.8 | 7.6 | 5.0* | 11.9 | -0.3 | -4.8
CC1CCN(c2ccc(C(=O)N3CCOCC3)cc2[N+](=O)[O-])CC1 | -0.1 | -4.7 | 5.2* | -13.7 | -1.4 | -17.6
CC1=CC(C)(C)N(C(=O)CSc2nccc(C)n2)c2ccccc21 | 0.3 | 9.1 | -0.2 | -5.2 | . | .
SMILES | FBW7 activator | MITF inh | GPR151 ag | TEAD-YAP inh | GPR151 confirm | GPR119 ag
COc1nc2ccc(Br)cc2cc1[C@@H](c1ccccc1)[C@@](O)(CCN(C)C)c1cccc2ccccc12 | . | . | 7.5* | . | 0.5 | 1.7
Cc1ccc(NC(=O)C2CC(=O)N(c3ccc(F)cc3)C2)c(C)c1 (stereo unspecified) | 0.1 | 3.1 | 18.8* | 8.1 | -0.1 | 13.4
N#CCCn1ncc2c1/C(=C/c1ccccc1)CC2 | 0.2 | 13.6 | 3.1 | 3.1 | . | .
O=c1[nH]c2nc(-c3cn[nH]c3)cnc2n1C1CCCCC1 | 0.3 | 15.0 | -1.1 | -6.8 | . | .
COc1ccccc1NCC(=O)N/N=C/c1ccc(Br)cc1 | 0.1 | 16.9 | -1.2 | -6.4 | . | .
CCOC(=O)c1c(C)c(C(=O)NCCC(C)C)c(C)n1C | -0.1 | -2.6 | 11.8* | 4.2 | 0.6 | 3.9
COc1ccc(O)c(/C=N/N=C2/C(=O)Nc3ccccc32)c1 | 0.0 | 15.4 | 6.6* | 8.9 | -0.3 | -5.3
COc1ccc(-c2csc(NC(=O)c3ccc(S(=O)(=O)N(C)c4ccccc4)cc3)n2)c(OC)c1 | 0.1 | -2.1 | -0.9 | -4.3 | . | .
CC(C)N(C)C(=O)C1CC(=O)c2sc(NC(=O)c3ccccc3)nc2C1 (stereo unspecified) | 0.5 | 10.8 | 6.4* | 4.1 | 0.2 | 10.5
Cc1nnc(N(CC2CCCO2)C(=O)c2ccno2)s1 (stereo unspecified) | 0.1 | 8.1 | 2.4 | 10.1 | . | .
Cc1cccnc1CSc1nc2ccccc2[nH]1 | 0.0 | 9.4 | -2.9 | -59.3 | . | .
CCCCNC(=O)C(=O)NCC1OCCCN1S(=O)(=O)c1ccc(F)c(C)c1 (stereo unspecified) | 0.0 | -0.4 | 0.5 | 9.5 | . | .
O=C(c1cc(-c2cccc(Cl)c2)nc2ccccc12)N1CCOCC1 | -0.2 | -10.3 | 10.7* | 7.1 | -1.0 | -3.3
Cc1ccc(C(=O)Nc2ncc(Cc3cccc(Cl)c3)s2)cc1 | 0.6 | 20.0 | 0.1 | 11.3 | . | .
CCOc1cc(C#N)ccc1OCC(=O)NC(C)c1ccccc1 (stereo unspecified) | 0.0 | 5.7 | 13.4* | 1.7 | 0.1 | 5.3
CNC(=O)CC1C(=O)N(c2cccc(C(F)(F)F)c2)C(=S)N1CCc1ccc(OC)c(OC)c1 (stereo unspecified) | -0.1 | 0.8 | 8.6* | -9.2 | -0.4 | 9.2
CCOC(=O)C1CCN(c2c(Nc3ccc(C)c(F)c3)c(=O)c2=O)CC1 | -0.2 | -0.6 | -0.2 | -9.8 | . | .
CC(C)c1nc(CNc2nc3nonc3nc2N(C)C)cs1 | 0.1 | 15.0 | 6.8* | 3.4 | -1.0 | -8.3
C=C1c2cc(CC)ccc2NC(=O)N1c1ccc(F)cc1 | 0.2 | 9.6 | 0.7 | -0.8 | . | .
Cn1c(=O)n(CCCOc2ccc(Cl)cc2)c2ccccc21 | 0.0 | 1.0 | 0.0 | -14.8 | . | .
c1ccc(CN2CCC(Nc3nc(-c4cccs4)nc4c3ncn4-c3ccccc3)CC2)cc1 | -0.1 | 10.4 | 0.7 | 14.4 | . | .
CN(c1ccc(C(=O)Nc2ccccc2)cc1)S(=O)(=O)c1ccccc1 | 0.0 | -9.5 | -0.1 | -15.5 | . | .
O=C(CCN1C(=O)S/C(=C\c2ccc(Cl)cc2)C1=O)Nc1ccc(C(=O)O)cc1 | 0.2 | 15.5 | 6.9* | 1.2 | -0.4 | -7.3
COCc1cc(C)nc2oc(C(=O)c3ccccc3)c(N)c12 | 0.2 | -6.4 | 5.7* | 6.2 | -0.8 | -10.9
O=C(Nc1nnc(SCc2cccc(F)c2)s1)C1CC1 | -0.1 | 11.0 | 12.1* | -4.0 | 0.8 | 4.3
COc1cc(/C=C/c2[nH]c(=O)[nH]c(=O)c2[N+](=O)[O-])cc(OC)c1OC | -0.1 | 10.3 | 7.7* | -3.2 | -1.2 | -4.2
COc1ccc(/C=C2\C(=O)N(c3ccccc3)C3=C2C(c2ccc(Br)cc2)N(c2ccccc2)C3=O)cc1OC (stereo unspecified) | -0.1 | 2.7 | 0.8 | -9.2 | . | .
